Screens deposited in PubChem by National Center for Advancing Translational Sciences (NCATS).
This is one part of a sample in which hits are shown more often than they occur.
GRP78 ERSR act: induces the endoplasmic reticulum stress response in human glioma cells | U87-MG GRP78 promoter luciferase reporter, 16 h | 420,000 compounds, 0.02% hits | AID 602332 | Potency, µM, for inactives: top-dose activation, most hits filed as activators; note: series mostly up to about 76 µM; % of control where 0% means no effect; nearly all actives have a fitted effect of over 35% in size
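ERSR induction read as luciferase luminescence (Bright-Glo, 10 min at room temperature) in stably transfected human U87-MG glioma cells exposed to compounds for 16 h, using GRP78 as sensor.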
G9a inh: G9a (human) methyltransferase inhibition; G9a H3K9 monomethylation, AlphaScreen, 2 h; Potency, µM (doses to about 102 µM), without a hit: top-dose activity, negative = inhibition, most hits filed as inhibitors; 350,000 compounds, 8.8% hits; note: % is set by controls: 0 for no effect and ±100 for the full control effect; nearly all actives have a fitted effect of over 75% in size
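G9a (20 nM) preincubated 15 min RT with compounds, then 500 nM biotinylated H3K9 peptide and 20 uM SAM added; 2 h RT reaction. Monomethyl-H3K9 product detected by AlphaScreen with anti-H3K9me1 antibody, streptavidin donor and anti-rabbit IgG acceptor beads.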
12-LOX inh: inhibitors of human 12S-lipoxygenase ALOX12; purified 12hLO, xylenol orange hydroperoxide absorbance; 580,000 compounds, 1.1% hits; P18054; Potency, µM (top dose mostly 108 µM), for inactives: at the top dose activity change, negative = inhibition, hits mostly inhibitors; note: % is set by controls: 0 for no effect and ±100 for the full control effect
Target sequence (P18054 whole entry, looked up): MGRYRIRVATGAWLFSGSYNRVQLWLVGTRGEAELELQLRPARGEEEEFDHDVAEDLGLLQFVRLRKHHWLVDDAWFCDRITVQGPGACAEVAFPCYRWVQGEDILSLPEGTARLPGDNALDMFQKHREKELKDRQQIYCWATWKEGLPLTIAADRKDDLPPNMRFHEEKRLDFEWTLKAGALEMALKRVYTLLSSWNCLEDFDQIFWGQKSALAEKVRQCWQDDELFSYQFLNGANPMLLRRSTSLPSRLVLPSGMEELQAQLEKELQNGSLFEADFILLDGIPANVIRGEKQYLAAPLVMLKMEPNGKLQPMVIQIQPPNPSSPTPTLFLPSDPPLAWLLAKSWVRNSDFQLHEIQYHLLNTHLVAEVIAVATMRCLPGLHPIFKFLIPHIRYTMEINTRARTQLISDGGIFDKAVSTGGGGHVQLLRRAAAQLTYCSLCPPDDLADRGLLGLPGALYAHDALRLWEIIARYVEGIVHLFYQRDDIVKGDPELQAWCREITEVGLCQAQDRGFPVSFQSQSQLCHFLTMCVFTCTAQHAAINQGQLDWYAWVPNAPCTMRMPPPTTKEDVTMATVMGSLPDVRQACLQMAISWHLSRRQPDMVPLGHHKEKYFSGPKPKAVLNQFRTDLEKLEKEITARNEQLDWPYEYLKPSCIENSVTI
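Hydroperoxide product was detected by ferrous iron/xylenol orange as the 573 to 405 nm absorbance ratio. Arachidonic acid at 40 uM (final) was turned over for 30 min at room temperature by 150 nM human 12hLO, pH 7.0 Hepes buffer, after 15 min compound preincubation.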
VDR inh: blocks the human vitamin D receptor; VDR-SRC2-3 peptide fluorescence polarization, 2 h; P11473; 400,000 compounds, 0.93% hits; Potency, µM, for the others: max response, negative = inhibition, actives largely listed as inhibitors; note: % is set by controls: 0 for no effect and ±100 for the full control effect
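Two reagent solutions held at 4 deg C in the dark were dispensed, compounds pinned at 23 nl, and the mixture incubated 2 h at room temperature. Read-out: fluorescence polarization of VDR–SRC2-3 peptide binding.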
Sfp PPTase inh: inhibitors of Bacillus subtilis Sfp phosphopantetheinyl transferase; Potency, µM, for inactives: largest response in the series, negative = inhibition, hits mostly inhibitors; Q9F4F7; Biochemical Sfp PPTase activity, qHTS; 310,000 compounds, 3.5% hits; AID 1490;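 note: the enzyme is Sfp with the accession as filed and its product quenches rhodamine fluorescence; 0% = enzyme reaction without inhibitor and -100% = no enzyme wells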
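Fluorescence-quenching assay: 15 nM Sfp-PPTase preincubated 15 min at room temperature with compound, then 5 uM rhodamine-CoA and 12.5 uM BHQ-2-labelled YbbR peptide added. Fluorescence (ex 525/em 598 nm) read at start and after 30 min; difference gives rate.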
Starred values were filed as active, the others as inactive; ? = inconclusive; . = no result shown; [ ] = another dose, or the depositor's remark. Calls come from the whole dose curve; as a rule, active = well fitted curve in the direction sought with a large enough effect; inconclusive = small, poorly fitted or top-dose-only effect, or another doubt; inactive = no such curve, though single readings can be large; an effect the other way counts as inactive or inconclusive. Potency is the fitted concentration of half-maximal effect.

SMILES	GRP78 ERSR act	G9a inh	12-LOX inh	VDR inh	Sfp PPTase inh
C=CCn1c(O)c(N=NC(=O)c2ccccc2NS(=O)(=O)c2cccs2)c2ccccc21	-2%	45µM*	-20%	-8%	-3%
CC/C(=N\Nc1nncc2ccccc12)c1ccc(F)cc1	-8%	40µM*	-2%	0%	2%
Cc1csc(=NC(=O)c2ccccc2)n1Cc1ccco1	1%	?	8%	1%	-6%
CCCNC(=O)C1CCCN(Cc2cccc(C(F)(F)F)c2)C1 (centres undefined)	.	.	8%	.	.
O=C(NCc1ccccc1Cn1cccn1)c1cn[nH]c1-c1ccc(F)cc1	.	.	24%	.	.
COc1ccc(CNc2ncnc3cc(OC)c(OC)cc23)cc1OC	1%	45µM*	1%	9%	3%
Cc1ccc(S(=O)(=O)NNc2ccccc2)cc1	1%	?	?	?	32µM*
COc1ccc(CCNC(=O)CCSc2nc(Cl)nc3nc[nH]c23)cc1	.	.	-21%	.	.
CCn1c2ccc(C)cc2c2nnc(SCCN3CCOCC3)nc21	-1%	45µM*	-16%	-13%	-5%
CN(C)c1oc(-c2ccccc2Cl)nc1C#N	-1%	?	-10%[57.4 µM]	-19%	15%
CCOc1cc(/C=C2\C(=O)N(c3nc(-c4ccc(Br)cc4)cs3)N=C2c2ccccc2)ccc1O	0%	?	.	-15%	-27%
COc1ccc(CCCC(=O)NC2CCCCC2C)c(C)c1 (centres undefined)	-4%	8%	8.9µM*	2%	4%
CCCC(=O)C1C(=O)CC(CC(C)SCC)CC1=O (centres undefined)	-3%	79µM*	-40%[57.4 µM]	-5%	2%
Cc1cc(Br)ccc1NS(=O)(=O)c1c(C)[nH]c(=O)[nH]c1=O	5%	45µM*	-9%	-25%	-7%
O=C(Nc1ccccc1N1CCCC1)c1ccc2c(c1)OCO2	-2%	45µM*	-21%	6%	0%
O=C(Nc1ccc(S(=O)(=O)N2CCCCC2)cc1)c1ccc(=O)[nH]c1	-3%	14µM*	?	5%	.
Cc1ccc(S(=O)(=O)NN2C(=O)/C(=C/c3ccc(F)cc3)SC2=S)cc1	-3%	-8%	-14%	-27%	6%
Oc1ccc(/C=N/N=C/c2ccc(O)cc2)cc1	-2%	?	-32%	-8%	23%
Cc1c(-c2ccccc2)nc2c3ccccc3ccn12	.	.	7%	.	.
NCCc1ccc(CN2C[C@@H]3CC[C@H](C2)N(Cc2ccccc2)C3)cc1	.	.	71%	.	.
CC12CCC(=O)N1C(C(=O)Nc1nc3ccc(S(C)(=O)=O)cc3s1)CS2 (centres undefined)	-2%	?	132%	-14%	13%
Cc1ccc(S(=O)(=O)N(C)c2ccc(C(=O)NCc3ccccc3F)cc2)cc1	-2%	50µM*	?	20%	.
O=c1nc2c(O)cccn2c2c1c(=O)[nH]c1ccccc12	-2%	45µM*	?	2%	-14%
CC(=O)c1ccc(N2CCN(c3ccccc3O)CC2)c([N+](=O)[O-])c1	-2%	45µM*	-24%	-3%	4%
COc1cccc(C(=O)/C(=C/c2ccco2)c2nc3ccccc3o2)c1	.	.	40µM*	.	.
SMILES	GRP78 ERSR act	G9a inh	12-LOX inh	VDR inh	Sfp PPTase inh
COc1cc(OC)c2c(-c3cccc(-c4ccc(N(C)C)cc4)c3)cc(=O)oc2c1	-5%	8.9µM*	-40%	-3%	-10%
N#C/C(=C\C1=C(N2CCOCC2)C(=C/c2cccc([N+](=O)[O-])c2)/CC1)C(=O)Nc1ccccc1F	-3%	2.5µM*	-12%	-11%	?
COC(=O)/C=C1\SC(=Nc2ccccc2)NC1=O	-2%	2%[59 µM]	-3%	?	22%
Cc1ccc(C(=O)Oc2ccc(Br)cc2C(=S)N2CCOCC2)cc1	-4%	40µM*	?	-24%	-23%
C=CCn1c(OCc2ccccc2)n[nH]c1=S	-3%	8.9µM*	0%	-9%	-4%
O=C(O)c1ccccc1SC1CC(=O)N(c2ccccc2)C1=O (centres undefined)	-3%	?	-9%	-4%	79µM*
O=C(CCc1ncc(-c2ccc(Cl)cc2)o1)NC1CCCC1	.	.	3%	.	.
CCN(CC)Cc1ccc(CNC(=O)c2cnn(-c3ccccc3)c2)cc1	.	.	-22%	.	.
CC(CNC(=O)Cn1nc(C(N)=O)c2ccccc2c1=O)(c1ccccc1)c1ccccc1	.	.	32µM*	.	.
Cc1cc(OC(=O)c2ccco2)c(Sc2ccccc2[N+](=O)[O-])c(=O)o1	1%	32µM*	.	?	?
COc1ccc(S(=O)(=O)NCC(=O)O)c2ccccc12	.	.	49%	.	.
CCOC(=O)/C=C1\CN(C(C)c2ccccc2)S(=O)(=O)c2ccccc21 (centres undefined)	-5%	18µM*	?	-9%	-11%
O=C(CCc1nc2ccccc2c(=O)[nH]1)Nc1ccc(F)c([N+](=O)[O-])c1	-4%	40µM*	?	-8%	-23%
COc1ccc(NC(=O)c2ccco2)cc1NC(=O)c1cccc(C)c1	.	.	-11%	.	.
CS(=O)(=O)N1CCc2ccc(NC(=O)C3CCCO3)cc2C1 (centres undefined)	-5%	79µM*	10%	7%	5%
COc1ccc(C(=O)N(Cc2ccco2)Cc2cccs2)c(O)c1	-3%	?	0%	4%	?
CC(C)CC(NC(=O)C1CC1)C(=O)N(C)C (centres undefined)	.	.	-12%	.	.
O=C(CSc1ncn[nH]1)N1c2ccccc2Sc2ccccc21	-2%	?	-22%	-28%	17%
O=C(Nc1cccc2cccnc12)NC1CCCCC1	.	.	-29%	.	.
CCOc1ccc(NC2CCN(C(C)=O)CC2)cc1	-2%	50µM*	-1%	-5%	-1%
Cc1ccc(OCC(O)CNCc2ccccc2)cc1C (centres undefined)	-2%	8%[59 µM]	-7%	8%	11%
C=CC[n+]1c(/C=C/c2ccc(OC(C)=O)c(OC)c2)ccc2ccccc21	-1%	79µM*	?	24%	6%
CC(C)c1ccc(N=C2NN=C(c3cccs3)CS2)cc1	-1%	-4%	-19%	1%	6%
CCN1CCN(CCOc2ccccc2OCc2ccccc2)CC1	0%	20µM*	?	-6%	-11%
O=C(c1cnn2c1NC(c1ccc(Br)cc1)CC2C(F)(F)F)N1CCN2CCCC2C1 (centres undefined)	0%	?	1%	0%	0%
CCOC(=O)Nc1ccc2c(c1)Nc1ccccc1S2	5%	8.9µM*	?	2%	6%
CCC(CC)C(=O)Nc1nnc(-c2cccs2)s1	2%	16µM*	-9%[57.4 µM]	-27%	-5%
O=C(Nc1ccccc1N1CCCC1)c1cccc(-c2cc3ccccc3oc2=O)c1	-1%	?	6%	-11%	5%
